Source: PubChem BioAssay
CtBP-E1A blk = CtBP/E1A binding inhibition. AlphaScreen GST-E1A/His-CtBP binding, 1536-well; hits give low values. activity change, % (no concentration beside the values). hit rate 0.49% among 340,000
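In 5 uL wells, 23 nL compound meets equimolar GST-E1A and His-CtBP (5X stock 125 nM each) for 2 h, 37 °C. Beads (5X, 50 ug/mL) then 1 h, 37 °C, dark.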
MBNL1 CUG block = MBNL1-poly(CUG) RNA binding inhibition; Q9NR56; TR-FRET MBNL1-His/biotin-(CUG)12 binding, 665/545 ratio; Potency, µM (series often up to 57.5 µM), most hits filed as inhibitors; hit rate 0.036% among 280,000; active = well fitted inhibition curve with a large enough effect in the signal ratio, with a control signal flat, not every such curve was filed as active; inconclusive = small, poorly fitted or top-dose-only effect, or effect the other way, or a change in a side signal; inactive = no such curve, though single readings can be large or run the other way; the % refers to the signal ratio
Target sequence (Q9NR56 whole entry, looked up): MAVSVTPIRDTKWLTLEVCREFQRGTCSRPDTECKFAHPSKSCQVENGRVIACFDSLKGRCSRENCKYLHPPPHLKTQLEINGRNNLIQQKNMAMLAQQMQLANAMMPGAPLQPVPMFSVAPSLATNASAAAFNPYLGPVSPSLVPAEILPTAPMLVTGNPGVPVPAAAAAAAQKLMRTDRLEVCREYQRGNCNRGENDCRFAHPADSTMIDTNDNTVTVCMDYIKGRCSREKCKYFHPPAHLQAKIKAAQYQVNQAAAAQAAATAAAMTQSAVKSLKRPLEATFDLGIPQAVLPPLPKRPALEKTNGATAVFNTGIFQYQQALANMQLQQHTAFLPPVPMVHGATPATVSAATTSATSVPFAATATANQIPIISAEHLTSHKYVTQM
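MBNL1-His + Biotin-(CUG)12, cpd titration 92 nM–58 uM; Tb anti-His Ab 0.055 ng/ul, SA-XL665 5 nM (final); 60 min RT; ratiometric 665/545 nm, Ex 340 nm; normalized to buffer and full-complex controls.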
PKM2 activator = increases activity of human pyruvate kinase M2; P14618; purified PKM2, Kinase-Glo ATP luminescence, activation; response scale: 0% is enzyme alone, no compound; Potency, µM (top dose mostly 57.5 µM), hits mostly activators; hit rate 0.34% among 260,000; AID 1631; active = well fitted activation curve with a large enough effect; inconclusive = small, poorly fitted or top-dose-only effect; inactive = no such curve, though single readings can be large or run the other way; also: nearly all actives have a fitted effect of over 55% in size
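Kinase-Glo luminescence reports ATP generated from ADP (0.1 mM) and PEP (0.5 mM) by purified hPK-M2 after 1 h at room temperature, pH 7.2 imidazole buffer; intermediate enzyme activity allows detecting inhibitors and activators.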
Six1-Eya2 blk = inhibitors of human Six1/Eya2 interaction | activity change, % (test concentration not listed) | AlphaScreen GST-Six1/His-Eya2 binding, biochemical; hits give low values | Q15475+O00167 | hit rate 0.56% among 360,000
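AlphaScreen with GST-Six1 and His-Eya2 (5X mix: 250 nM and 500 nM), glutathione donor and nickel acceptor beads; buffer 50 mM Tris pH 8.0, 300 mM NaCl, 1 mM TCEP; 1 h at 37 C in the dark.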
A number is an active result; [ ] = remark or other dose. Rows were chosen to be rich in hits. Some 0.93% of all compounds tested hit in one or more screens of this group. Rule as the data show it, unless noted: active = activity change below about -65%; inconclusive = mostly about -30% to -63%; inactive = weaker than that.

Screening O=C(O)c1ccnc(C(=O)O)c1 returned CtBP-E1A blk inconclusive, MBNL1 CUG block inactive, PKM2 activator inactive and Six1-Eya2 blk -68.7.
`Cc1cc(=O)[nH]c(N/N=C/c2ccc(Br)s2)n1` gave CtBP-E1A blk inconclusive, PKM2 activator inactive and Six1-Eya2 blk -73.
For CCCCC[C@]12Cc3cc(OC)c(OC)cc3C(O1)c1c(cc(C)n(-c3ccccc3)c1=O)O2 the results were MBNL1 CUG block inactive[11.5 µM] and PKM2 activator inactive[11.5 µM].
Screening CCN(CC)c1ccc(C(=C2C=CC(=[N+](CC)CC)C=C2)c2ccccc2)cc1 returned CtBP-E1A blk inactive and Six1-Eya2 blk inconclusive.
Cn1c(=O)c(C(=O)NNC(=O)c2ccccc2Br)c(O)c2ccccc21 was read as CtBP-E1A blk inconclusive, MBNL1 CUG block inactive, PKM2 activator inactive and Six1-Eya2 blk -65.8.
CN1CCN(Cc2cc(COCc3ccccc3)c3cccnc3c2O)CC1 was read as CtBP-E1A blk -94, MBNL1 CUG block inconclusive, PKM2 activator inactive and Six1-Eya2 blk -89.
Screening Cc1ccccc1NC(=S)N(CCN(C)C)C(C)c1ccccn1 (configuration not stated) returned CtBP-E1A blk -72, MBNL1 CUG block inactive, PKM2 activator inactive and Six1-Eya2 blk -65.
`O=C(N/N=C/C(Br)=C\c1ccccc1)c1ccco1` gave CtBP-E1A blk -82, MBNL1 CUG block inconclusive, PKM2 activator inactive and Six1-Eya2 blk inactive.
For COC(=O)CC1c2ccccc2C=C(C2CC2)N1C(=O)OC (configuration not stated) the results were PKM2 activator inactive[11.5 µM].
For Nc1ccc(C(=O)N/N=C/c2cn(Cc3ccc(F)cc3)c3ccccc23)cc1 the results were CtBP-E1A blk inactive, MBNL1 CUG block inactive, PKM2 activator inactive and Six1-Eya2 blk inactive.
For CC1(C)N=C(N)N=C(N)N1c1ccc(CCCCc2ccccc2)cc1 the results were CtBP-E1A blk inactive and Six1-Eya2 blk inactive.
COc1ccc(OC)c(NC2=NC3(CCCC3)N=C(N)N2)c1 was read as CtBP-E1A blk inconclusive, MBNL1 CUG block inactive, PKM2 activator inactive and Six1-Eya2 blk -68.
O=C(CN1C(=O)/C(=C/c2ccco2)SC1=S)Nc1ccc(O)c(C(=O)O)c1 was read as MBNL1 CUG block inconclusive and Six1-Eya2 blk inactive.
`O=C(O)c1cccc(N2C(=O)c3cccc4cccc(c34)C2=O)c1` gave CtBP-E1A blk inactive, MBNL1 CUG block inconclusive, PKM2 activator inactive[11.5 µM] and Six1-Eya2 blk inactive.
For O=C(Oc1cccc2cccnc12)c1cccc(N2C(=O)C3C4CCC(C4)C3C2=O)c1 (configuration not stated) the results were CtBP-E1A blk inactive, MBNL1 CUG block inactive, PKM2 activator inactive and Six1-Eya2 blk -87.
`CCc1nc2c(OCc3c(C)noc3C)cccn2c1N(C=O)Cc1ccccc1` gave CtBP-E1A blk inactive and Six1-Eya2 blk inactive.
Screening CCCNC(=O)C1(C)CCCN(Cc2csc(-c3ccccc3)n2)C1 (configuration not stated) returned CtBP-E1A blk inactive and Six1-Eya2 blk inconclusive.
Screening COC(=O)C1=C(C(=O)OC)[C@@H]2N(C)c3ccc(OC)cc3[C@@]23C[C@@H](C(=O)OC)N(S(=O)(=O)c2ccc4c(c2)OCCN4C)C3=N1 returned PKM2 activator inactive[11.5 µM].
CCN(CC)CCNc1cccc2sc3ccccc3c(=O)c12 was read as CtBP-E1A blk inactive and Six1-Eya2 blk inactive.
Brc1ccc(OCc2nc(-c3ccccn3)n[nH]2)cc1 was read as CtBP-E1A blk -93, MBNL1 CUG block inactive, PKM2 activator inactive and Six1-Eya2 blk -91.
Screening CC(=O)C1=C(C)NC(SCC(N)=O)=C(C#N)C1c1ccco1 (configuration not stated) returned CtBP-E1A blk inactive, PKM2 activator inactive and Six1-Eya2 blk inactive.
For NC(=O)N=Nc1c(O)[nH]c2ccc([N+](=O)[O-])cc12 the results were CtBP-E1A blk -72, MBNL1 CUG block inconclusive, PKM2 activator inactive and Six1-Eya2 blk inconclusive.
Screening Cc1cc(C)c(C#N)c(SCC(=O)Nc2nonc2N)n1 returned CtBP-E1A blk inactive, MBNL1 CUG block inactive, PKM2 activator 14.1µM and Six1-Eya2 blk inactive.
For Oc1ccc(CNc2ccc(F)cc2)c2cccnc12 the results were CtBP-E1A blk -90, MBNL1 CUG block inactive, PKM2 activator inactive and Six1-Eya2 blk -90.
COc1ccccc1CNC(=O)C1CCN(S(=O)(=O)c2ccc3nc4c(c(C(=O)O)c3c2)CCCC4)CC1 was read as CtBP-E1A blk inconclusive, MBNL1 CUG block inactive and Six1-Eya2 blk inconclusive.
Screening COc1ccc2cc(S(=O)(=O)c3ccccc3)c(=O)oc2c1 returned MBNL1 CUG block inconclusive, PKM2 activator 5.01µM and Six1-Eya2 blk inactive.
`COc1cccc(CN2CCC2(C)C(=O)Nc2cnc3ccccc3c2)c1F` (configuration not stated) gave CtBP-E1A blk inactive and Six1-Eya2 blk inactive.
O=c1[nH]c(=O)c2nnc(N/N=C\c3ccc(O)cc3)nc2[nH]1 was read as CtBP-E1A blk -65, MBNL1 CUG block inconclusive, PKM2 activator inactive and Six1-Eya2 blk -75.
`Clc1ccc(OCc2nc(-c3ccccn3)n[nH]2)cc1` gave CtBP-E1A blk -94, MBNL1 CUG block inactive, PKM2 activator inactive and Six1-Eya2 blk -92.
For Cc1cccn(Cc2c(F)cccc2Cl)c1=O the results were CtBP-E1A blk inactive, MBNL1 CUG block inactive, PKM2 activator 31.6µM and Six1-Eya2 blk inactive.
Screening Cc1cc(-c2n[nH]c(=S)n2/N=C/c2cc([N+](=O)[O-])ccc2Cl)n[nH]1 returned CtBP-E1A blk -81, PKM2 activator inactive and Six1-Eya2 blk -80.
For CCN1C(=NCCCCO)N[C@@H](c2ccccc2)C(C(=O)OC)=C1C the results were MBNL1 CUG block inactive and PKM2 activator inactive.
For COc1ccc(S(=O)(=O)NCc2c(-c3ccccc3)noc2C)c(OC)c1 the results were CtBP-E1A blk inactive, PKM2 activator 28µM and Six1-Eya2 blk inactive.
For CSCCC(C(=O)NC1CCCC1)n1c(C2CC2)nc2ccccc21 (configuration not stated) the results were CtBP-E1A blk inactive and Six1-Eya2 blk inactive.
For C=CCc1cccc(CNc2nc3ccccc3n2C(C)C)c1O the results were CtBP-E1A blk inactive, MBNL1 CUG block inactive, PKM2 activator 32µM and Six1-Eya2 blk inactive.
`COC(=O)c1ccc(-c2noc(CN(C)CCC3CCCCO3)n2)cc1` (configuration not stated) gave CtBP-E1A blk inactive, MBNL1 CUG block inactive, PKM2 activator 0.2µM and Six1-Eya2 blk inactive.
`Cc1ccc(S(=O)(=O)Nc2cccc3ncccc23)cc1` gave CtBP-E1A blk inactive, MBNL1 CUG block inactive, PKM2 activator inactive and Six1-Eya2 blk inactive.
O=C(COc1ccccc1)NC(=S)Nc1cccc2c(O)cccc12 was read as CtBP-E1A blk inactive and Six1-Eya2 blk inactive.
For COc1cc(N=Nc2cccc(S(N)(=O)=O)c2)c2ccccc2c1N the results were CtBP-E1A blk -71, MBNL1 CUG block inconclusive, PKM2 activator inactive and Six1-Eya2 blk inconclusive.
`CS(=O)(=O)Nc1cccc(NC(=O)c2cccc3c(-c4cccc(C(N)=O)c4)coc23)c1` gave CtBP-E1A blk -71.7 and Six1-Eya2 blk inconclusive.
